Each structure is given as a SMILES string. Records with an inconclusive call do not appear. Entries that show only a call come without a potency. Unmarked numbers belong to inactive results. Calls of active or inactive are those of the source. Calls follow the shape of the dose curve; as a rule, active = well fitted inhibition curve with a large enough effect; inconclusive = small, poorly fitted or top-dose-only effect; inactive = flat fitted curve, though single readings scatter.

The test system of this experiment is Zika virus NS2B-NS3 protease. The experiment in a line: Primary screen GU AMC qHTS for Zika virus inhibitors (AID 1347154). Also: nearly all actives have a fitted effect of over 70% in size. Particulars: Zika NS2B-NS3 unlinked protease, AMC fluorogenic substrate; series mostly up to 54.1 µM. From the text:
Avindra Nath, Ph.D., National Institute of Neurological Disorders and Stroke (NINDS), Bethesda, MD
Radhakrishnan Padmanabhan, Ph.D., Georgetown University (GU), Washington D.C.
Zika Virus causes congenital defects, including microcephaly and is associated with Guillain-Barre syndrome, eningoencephalitis and myelitis in infected adult. […] Using a target-based approach, we hope to establish a screening paradigm to uncover novel, cell-active NS2B-NS3 protease (Zika Virus) specific inhibitors from NCATS' collection of small molecules using qHTS.
Early Translation Branch (ETB)
National Center for Advancing Translational Sciences (NCATS), Rockville, MD
National Institute of Health (NIH), Bethesda, Maryland
Padmanabhan lab provided the NS2B hydrophilic domain and NS3 protease domain in a noncovalent complex used for the unlinked assay. Control compound aprotinin is obtained from Thermo Scientific (#78432; Waltham, Massachusetts). NS2B-NS3 AMC substrate (Bz-Nle-Lys-Arg-Arg-AMC; Nle-KRR-AMC) purchased from Bachem (#I-1995; Torrance, CA). Ac-VKTGKR-AMC purchased from Genscript or Bachem, Ac-FAAGKR-AMC purchased from Genscript, Ac-GLVKRR-AMC purchased from Genscript, Ac-LKKR-AMC purchased from Genscript.
GU AMC unlinked NS2B-NS3 protease qHTS protocol
Briefly, 3 microL of Zika virus unlinked NS2B-NS3 protease (25 nM for linked final concentration), in assay buffer (10 mM Tris-HCl pH 8.0 with 0.01% Tween 20) was dispensed into a 1,536-well solid-bottom black plate (Greiner Bio One, Monroe, NC). […] Plates were then read immediately on a ViewLux High-throughput CCD imager (PerkinElmer, Waltham, MA) equipped with standard UV fluorescence optics (340(30) nm excitation, 450(20) nm emission) then incubated (room temperature, protected from light) for 15 minutes (~20% conversion). The change in fluorescence intensity over the 15-minute reaction period was normalized against no-inhibitor and no-enzyme controls and the resulting percent inhibition data were fitted to a 4-parameter Hill equation. Aprotinin was used as the intraplate control.
For the molecule `Cc1cc(=O)c2c(O)c3c(O)cc(O)c4c5c(O)cc(O)c6c(O)c7c(=O)cc(C)c8c1c2c(c34)c(c65)c78`, the Potency entry was “inactive”.

In the case of `CNC(=O)[C@H]1O[C@@H](n2cnc3c(NCc4cccc(I)c4)nc(Cl)nc32)[C@H](O)[C@@H]1O`, the Potency entry is “inactive”.

Regarding `CC(N)=NCc1cccc(CN)c1`, the Potency result was “inactive”.

On to `CSc1cc2c(cc1C(F)(F)F)N(C(=O)Nc1cccnc1)CC2`, for which the Potency result was “inactive”.

Regarding `CN(C)CCCSc1ccccc1NC(=O)/C=C\c1ccccc1`, the Potency entry was “inactive”.

In the case of `CN1C[C@H](C(=O)N[C@]2(C)O[C@@]3(O)[C@H]4CCCN4C(=O)[C@H](Cc4ccccc4)N3C2=O)C[C@H]2c3cccc4[nH]cc(c34)C[C@@H]21`, the Potency entry was “inactive”.

In the case of `CC(C)CC(NC(=O)NC(CCC(=O)O)C(=O)O)C(=O)O` (stereo not given), the Potency result was “inactive”.

On to `CCCCC[C@H](O)/C=C/[C@H]1C=CC(=O)[C@@H]1C/C=C\CCCC(=O)O`, for which the activity change, negative = inhibition was 7.12% [at 6.83 µM].

As to `COc1ccc2c(c1)CC[C@@H]1[C@@H]2CC[C@]2(C)[C@@H](NCCCCCCN3C(=O)C=CC3=O)CC[C@@H]12`, the Potency entry was “inactive”.

Turning to `CN(CCc1ccc(Cl)c(Cl)c1)CC(O)COc1ccc(NS(C)(=O)=O)cc1` (stereo not given), the Potency entry is “inactive”.

Consider `CCCCC[C@H](O)/C=C/[C@H]1C(=O)C=C[C@@H]1C/C=C\CCCC(=O)O`, for which the activity change, negative = inhibition is 15.7% [at 6.83 µM].

For `NC(N)=NN=Cc1c(Cl)cccc1Cl`, the Potency entry is “inactive”.

`CN1Cc2c(C(=O)OC(C)(C)C)ncn2-c2ccsc2C1=O`: the Potency result was “inactive”.

As to `CS(=O)(=O)Nc1c(O)ccc2c1CCC[C@H]2C1=NCCN1`, the Potency entry was “inactive”.

As for `COc1oc(=O)c2cc(N)ccc2c1Cl`, the Potency entry was “inactive”.

Regarding `N[C@H](Cc1cnc[nH]1)C(=O)O`, the Potency result was “inactive”.

On to `O=C1C(c2ccccn2)=[N+]([O-])c2ccccc21`, for which the Potency result is “inactive”.

Turning to `CN1CCN2c3ccccc3Cc3ccccc3[C@@H]2C1`, the Potency entry is “inactive”.

On to `CCCn1c(=O)[nH]c2nc(-c3ccc(S(=O)(=O)O)cc3)[nH]c2c1=O`, for which the Potency entry was “inactive”.

`OC(CN1CCNCC1)Cn1c2ccc(Br)cc2c2cc(Br)ccc21` (stereo not given): the Potency result was “inactive”.

With `C=C[C@H]1CN2CCC1C[C@@H]2C(O)c1ccnc2ccc(OC)cc12` (stereo not given in full), the Potency result is “inactive”.

As for `N[C@H](CCC(=O)NCC(=O)O)C(=O)O`, the Potency result is “inactive”.

With `C/C=C1\C2C=C(C)CC1(N)c1ccc(=O)[nH]c1C2` (stereo not given), the Potency entry is “inactive”.

For the molecule `CC(=O)OCOC(=O)CN(CC(=O)OCOC(C)=O)c1ccccc1OCCOc1ccccc1N(CC(=O)OCOC(C)=O)CC(=O)OCOC(C)=O`, the Potency entry is “inactive”.

As for `Nc1nc(NCC2CCC(CNS(=O)(=O)c3cccc4ccccc34)CC2)nc2ccccc12` (stereo not given), the Potency entry is “inactive”.

`Nc1ncnc2c1ncn2[C@@H]1O[C@H](C(=O)NC2CC2)[C@@H](O)[C@H]1O`: the Potency result was “inactive”.

With `COC(=O)c1c(-c2cc(OC)c(OC)c(OC)c2)c2ccnc(OCc3ncccn3)c2c(=O)n1Cc1ccnc(C)c1`, the Potency result is “inactive”.

For the molecule `CSc1ccc2c(c1)[C@H](N1CCN(C)CC1)Cc1ccccc1S2`, the Potency entry is “inactive”.

As for `CC(N)=NCCC[C@H](N)C(=O)O`, the Potency entry is “inactive”.

Take `COc1ccc2[nH]c(I)c(CCNC(C)=O)c2c1`: the Potency result is “inactive”.

As for `CCCCC/C=C\CC1OC1CCCCCCCC(=O)O` (stereo not given), the activity change, negative = inhibition is 6.59% [at 0.59 µM].

For the molecule `CNC(=O)[C@H]1O[C@@H](n2cnc3c(N)ncnc32)[C@H](O)[C@@H]1O`, the Potency entry was “inactive”.

For `COc1ccc(CCCOC(Cn2ccnc2)c2ccc(OC)cc2)cc1` (stereo not given), the Potency result was “inactive”.

On to `N[C@@H](Cn1cc(I)c(=O)n(Cc2ccc(C(=O)O)cc2)c1=O)C(=O)O`, for which the Potency result is “inactive”.

As to `Cc1cccc(/C=C/c2ccccc2)n1`, the Potency result is “inactive”.

As to `N[C@H](Cn1ccc(=O)n(Cc2ccccc2C(=O)O)c1=O)C(=O)O`, the Potency entry was “inactive”.

For `OCCNCCCOc1cccc(Cl)c1Cl`, the Potency entry is “inactive”.

As to `NC1(C(=O)O)CCC1`, the Potency entry is “inactive”.

Regarding `O=C(NCCCN1CCCCCC1)[C@@H](c1ccccc1)C1CCCCC1`, the Potency entry was “inactive”.

Regarding `CSc1nc(N)c2ncn([C@H]3O[C@H](COP(=O)(O)OP(=O)(O)OP(=O)(O)O)[C@@H](O)[C@@H]3O)c2n1`, the Potency result is “inactive”.

The record behind these values is PubChem BioAssay (NCATS).
